ssDAF-12 act: S. stercoralis DAF-12 activation, primary screen; HEK293 ssDAF-12/GRIP1 lit1-tk-luc reporter, luminescence; % of 3 µM dafachronic acid response; activation, % at 6.8 µM; 370,000 compounds, 1% hits;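 active = activation above the mean over all tested compounds plus 3 SD, cut at about 0.9% in these data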;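 note: 0% = DMSO-only wells and 100% = 3 µM delta7-dafachronic acid wells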
hgDAF12 agonist: agonists of H. glycines DAF-12 nuclear receptor. 370,000 compounds, 1.8% hits. HEK293 GAL4-hgDAF12 UAS-luciferase reporter, agonist luminescence; normalized to butyrate control. AID 687014. activation, % at 6.8 µM;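 active = activation above a cutoff set at the mean of all screened compounds plus 3 SD, cut at about 10% in these data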;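 note: 0% = DMSO wells and 100% = sodium butyrate wells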
DAX1 inh-1: blocks DAX1 repression of SF-1 activated StAR promoter. 370,000 compounds, 1.1% hits. AID 652010. HEK293T StAR-luciferase reporter, SF-1/DAX-1 repression relief. inhibition, % at 6.8 µM;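 active = inhibition above the mean over all tested compounds plus 3 SD, cut at about 3.6% in these data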;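 note: 0% = DAX-1 cells with DMSO and 100% = cells lacking DAX-1 with DMSO; higher inhibition means more luminescence from relief of DAX-1 repression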
hcDAF-12 act: activators of H. contortus DAF-12 nuclear receptor; HEK293 hcDAF-12 lit1-tk-luc reporter, luminescence; 0% DMSO, 100% Δ7-dafachronic acid; activation, % at 6.8 µM; 370,000 compounds, 1.4% hits;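 active = activation above the mean of all tested compounds plus 3 SD, cut at about 5.5% in these data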;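 note: 100% = response to 3 µM Δ7-dafachronic acid high control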
DAX1 inh-2: NR0B1 (DAX1) inhibition | P51843 | inhibition, % at 6.75 µM | HEK293 Gal4-DAX1 luciferase reporter, luminescence | 340,000 compounds, 0.99% hits | AID 504766;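 active = inhibition above the mean over all tested compounds plus 3 SD, cut at about 4.2% in these data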;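 note: 0% = DAX1-transfected cells with DMSO and 100% = empty-vector control cells with DMSO; inhibition shows as a rise in luminescence from relieved DAX1 repression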
Target sequence (P51843 207-470 limits assumed): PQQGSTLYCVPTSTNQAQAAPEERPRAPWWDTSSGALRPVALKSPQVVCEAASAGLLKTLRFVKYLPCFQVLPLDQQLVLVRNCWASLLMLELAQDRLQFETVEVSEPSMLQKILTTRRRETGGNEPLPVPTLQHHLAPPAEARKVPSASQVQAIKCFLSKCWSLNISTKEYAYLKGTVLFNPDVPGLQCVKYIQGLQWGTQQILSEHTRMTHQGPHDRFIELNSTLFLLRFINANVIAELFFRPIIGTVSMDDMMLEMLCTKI
An asterisk follows results filed as active; nt = no result given. Most compounds without a hit are left out; they make up all but 4.1% or so of the library.

SMILES	ssDAF-12 act	hgDAF12 agonist	DAX1 inh-1	hcDAF-12 act	DAX1 inh-2
Cc1nn(-c2ccccc2Cl)c(Cl)c1/C=N/Nc1cccc(C(=O)O)c1	0	10	4.0*	4	-4
CCOC(=O)c1sc(NC(=O)c2ccccc2OCC)nc1C	-1	-1	0	-2	0
CCc1nnc(NC(=O)CSc2nc3c(cc2C#N)CCC3)s1	0	10	2	1	0
CCCCCCSc1nsc(NC(=O)CC(C)C)n1	0	4	0	2	2
COc1ccc(C(=O)c2c3ccccc3[n+]([O-])n2Cc2ccc(C(N)=O)cc2)cc1	-2	-2	0	-1	0
COc1ccc2ccccc2c1CN1CCN(C)CC1	0	-2	0	-1	4.7*
Cc1ccc(Cn2cc(CN3[C@H](CC(C)C)COc4cc(Br)ccc4S3(=O)=O)nn2)cc1	0	-1	1	1	nt
Cc1ccc(NC(=O)c2ccc(C(=O)c3ccccc3)cc2)nc1	-1	5	3.9*	-1	1
O=C(N/N=C/c1ccco1)c1cccc(N2CCCC2=O)c1	0	11*	2	5	-1
COc1ccccc1OCc1ccc(C(=O)NC2CCCCC2)o1	-1	3	0	-1	1
O=C(CSc1nnc(NC(=O)c2ccccc2F)s1)Nc1ccccc1F	-2	13*	3	2	2
N/C(=N\OC(=O)/C=C/c1ccccc1)c1ccncc1	-1	7	1	1	3
COc1ccc(C(=O)Nc2cc(Cl)c(Br)cc2C(=O)O)cc1	0	-2	nt	0	nt
C=CCn1c(=O)c(C(=O)Nc2ccccc2O)c(O)c2ccccc21	1.0*	1	0	3	1
C=CCN=C1NC(c2cccc(Cl)c2)C(C(=O)OC)=C(C)N1C (stereo not given)	-1	0	0	-1	nt
COc1ccc(C(=O)NCCSc2ccccn2)cc1	0	12*	3	6.4*	0
CCOC(=O)C(NC(=O)c1ccccc1)(OCc1ccc(F)cc1)C(F)(F)F (stereo not given)	0	12*	0	2	1
O=C(Nc1nc2cc3c(cc2s1)OCO3)c1cccc(N2C(=O)CCC2=O)c1	-1	3	1	-1	4
CCCCOc1ccc(CC(=O)NCC(=O)O)cc1	-1	-2	0	-1	4.9*
CN(Cc1ccccc1)C(=O)OCc1cn(Cc2ccccc2C(F)(F)F)nn1	0	-1	-1	2	nt
Cc1ncoc1C(=O)N1CCc2c([nH]c3ccccc23)C1C1CCCCC1 (stereo not given)	1	8	1	6.1*	-1
Cc1nccnc1Sc1ccccc1	2.0*	-2	0	1	0
O=C(N/N=C/C1CC2CCC1C2)c1c[nH]c2ccccc12 (stereo not given)	1	6	1	5.7*	0
CN1C(=O)/C(=C/c2ccc(OCc3cccc(F)c3)cc2)NC1=S	1.4*	-1	0	-1	0
COc1ccc(OCc2cc(C(=O)N(C)C3CCOCC3)no2)c2ccccc12	1.0*	4	0	5	2
SMILES	ssDAF-12 act	hgDAF12 agonist	DAX1 inh-1	hcDAF-12 act	DAX1 inh-2
O=C(COC(=O)c1ccccc1O)NNC(=O)c1ccc(Br)cc1	-1	-1	-1	1	0
O=C(CN1CCOCC1)NNC(=S)Nc1ccccc1	-2	0	0	-1	6.1*
COC(=O)C1=C(C)N(Cc2ccccc2C(F)(F)F)C(=NCc2ccc(OC)cc2)NC1CCc1ccccc1 (stereo not given)	-1	3	0	1	nt
CCOc1ccccc1N(CC(=O)Nc1ccc(OC)cc1OC)S(=O)(=O)c1ccccc1	1	-2	-1	1	-1
Cc1ccc(CCNC(=O)CC2Oc3ccc(C)cc3NC2=O)cc1 (stereo not given)	-1	3	1	-1	11*
CCCCn1c(N)c(N(CC(C)C)C(=O)c2cc(Cl)nc3ccccc23)c(=O)[nH]c1=O	1.1*	0	0	0	0
O=C(NNC(=O)c1cc2cc(Br)ccc2oc1=O)c1ccc(O)cc1	2.5*	-2	0	1	0
O=C(CN(Cc1ccc(F)cc1)C(=O)CCC(=O)Nc1nccs1)NCc1ccc(F)cc1	-2	-2	0	-3	4.6*
Cc1ccc(C(=O)NC(=S)Nc2cccnc2Cl)cc1	0	12*	2	4	1
CC(C)(C)CC(=O)Nc1cccc(-c2cn3cccnc3n2)c1	-1	11*	2	5	4
COC(=O)c1cc2c(c3c4ccccc4n(S(=O)(=O)c4ccc(OC)cc4)c13)C(=O)N(Cc1ccc(N(C)C)cc1)C2	-1	0	-1	0	nt
CC1(N2CCCCC2)C(=O)c2ccccc2C1=O	1.0*	2	0	2	0
COC(=O)C1CCCN(C(=O)C2CCN(S(=O)(=O)c3cccc4cccnc34)CC2)C1 (stereo not given)	-2	3	1	-5	nt
O=C(Nc1ccc(OCC(=O)N2CCOCC2)cc1)Nc1cccc(Cl)c1	-2	4	0	-1	-1
O=C(OCc1nc2ccccc2s1)c1ccc(Br)o1	0	4	0	5	4.6*
CC(=O)Nc1ccc(Nc2nc(C)nc3c2oc2ccccc23)cc1	-2	-4	0	0	-1
C#CCNC(=O)C[C@H]1C[C@@]2(C(=O)OC)C(=C[C@H](C(C)(C)C)O[C@@H]2C)N(Cc2ccccc2)C1=O	-1	2	1	-1	nt
CC(=O)c1ccccn1	-1	0	0	-2	6.0*
COc1ccc(N2CCN(C(=O)CN(C)S(=O)(=O)c3cnc[nH]3)CC2)cc1	0	-3	-1	0	7.1*
Nc1c(C(=O)OCC(=O)NCc2ccccc2)[nH]c(=O)[nH]c1=O	-2	0	1	-3	7.9*
CCc1ccc(S(=O)(=O)NCCc2cn3cccc(C)c3n2)s1	2.2*	4	1	5	-1
Cn1c(=O)cc(OCCCC(=O)Nc2cc(-c3cn[nH]c3)ccn2)c2ccccc21	-3	-11	nt	-6	nt
Cc1cc(N2CCN(CC(C)(C)O)C[C@@H]2C)ccc1N1CCN(Cc2ccccc2)[C@@H](C)C1	-1	-2	-2	-1	nt
COc1ccccc1-c1cccc2c3c([nH]c12)[C@@H]1C[C@H]2[C@@H](CN1CC3)[C@H](C)ON2C	-1	1	0	-1	nt
COC(=O)[C@@]12CCCCC=C1N(CCc1ccc(Cl)cc1)C(=O)[C@H]2CC(=O)NCc1cccc2ccccc12	-1	0	0	0	nt
CN(C)S(=O)(=O)c1ccc(-c2cn3ccccc3n2)cc1	0	8	1	0	1
O=C(CNC(=O)c1ccc(Br)cc1)c1ccccc1	0	13*	3	4	1
COc1cccc(/C(O)=C/c2nc3ccc(C(=O)NCCc4cccc(C)c4)cc3[nH]c2=O)c1	1.1*	3	1	1	0
CCN(CC)C(=O)CCc1nnc(Cc2cccc(C(F)(F)F)c2)o1	1	13*	1	2	2
